D1 potentiator = human D1 dopamine receptor positive modulation; P21728; potentiation, % at 10 µM; hit rate 0.036% among 360,000; HEK293 TREx D1 cells, calcium flux, dopamine EC20 potentiation; in the data active means potentiation above about 30%; further: 0% is about no effect
Target sequence (P21728 whole entry, looked up): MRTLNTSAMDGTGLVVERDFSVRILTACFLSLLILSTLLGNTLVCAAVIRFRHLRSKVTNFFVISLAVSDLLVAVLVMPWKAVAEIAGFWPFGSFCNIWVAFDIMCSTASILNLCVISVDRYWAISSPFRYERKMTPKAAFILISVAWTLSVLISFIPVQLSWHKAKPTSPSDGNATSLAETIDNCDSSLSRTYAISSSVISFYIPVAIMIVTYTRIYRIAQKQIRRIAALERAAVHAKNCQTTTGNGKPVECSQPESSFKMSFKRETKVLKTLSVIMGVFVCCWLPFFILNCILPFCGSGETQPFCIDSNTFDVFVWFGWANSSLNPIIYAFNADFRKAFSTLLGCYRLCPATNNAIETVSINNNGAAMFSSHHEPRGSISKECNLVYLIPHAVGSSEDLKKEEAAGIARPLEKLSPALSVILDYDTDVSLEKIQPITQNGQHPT
D3 ag = activates the human D3 dopamine receptor. D3R DiscoveRx beta-arrestin cells, luminescence, 90 min. hit rate 0.58% among 410,000. max activation, %. P35462; in the data active means max activation above about 30%; further: 0% is about no effect
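Agonist mode: compounds and dopamine controls were applied to plated cells for 90 min at 37 degrees C after an overnight attachment at 1500 cells/well. Luminescent read-out followed 30 - 60 minutes at room temperature with DiscoveRx detection reagent.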
DRD3 antagonist = antagonists of human D3 dopamine receptor. hit rate 2.5% among 360,000. max response, negative = inhibition, %. D3R cells, DiscoveRx beta-arrestin luminescence, antagonist mode; hits give low values. P35462. AID 652054; in the data active means max response below about -50%; further: on the % scale 0 is the no-effect control and ±100 the full control effect
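Cells plated overnight at 1500 cells/well, then exposed to library compounds with dopamine controls for 90 minutes at 37 degrees C. DiscoveRx reagent added for 30–60 minutes at room temperature; luminescence read, quantitative HTS format.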
D1 ag = activates the human D1 dopamine receptor | hit rate 1% among 360,000 | P21728 | HEK293 T-REx D1 cells, calcium flux, agonist mode | activation, % at 2 µM; in the data active means activation above about 30%; further: 0% is about no effect
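Agonism was scored from calcium flux recorded over 180 s (1 read/s) after pintool compound addition, following a 10-cycle baseline. Cells were inducible force-coupled HEK293 TREx D1, plated overnight at 30 C and loaded with no-wash calcium dye.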
D1 antagonist = antagonists of human D1 dopamine receptor. P21728. HEK293 TREx D1 cells, calcium flux, dopamine EC80; hits give low values. activity change, negative = inhibition, % at 10 µM. hit rate 3.2% among 360,000. AID 504652; in the data active means activity change below about -30%; further: on the % scale 0 is the no-effect control and ±100 the full control effect
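Tetracycline-induced HEK293 T-REx cells with force-coupled D1 receptor were loaded with a no-wash calcium dye. Compound was added after a 10 s baseline and read kinetically for 180 s; EC80 dopamine was then added and calcium flux followed another 180 s.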
* marks the source's active call; other numbers are inactive results; ? = inconclusive; . = no result shown; ! = a repeat was not active. In the library only some 6% were active in any assay of this set; here they are far more common.

SMILES	D1 potentiator	D3 ag	DRD3 antagonist	D1 ag	D1 antagonist
Cc1ccc(-c2nnc(Nc3ccc(Cl)c(Cl)c3)c3ccccc23)cc1S(=O)(=O)NCCO	-1.6	-17.4	.	5.8	-49.2*
CCC(C)NS(=O)(=O)c1ccc(OCC(=O)Nc2ccc3c(c2)OCCO3)cc1 (stereo not given)	-5.6	-7.5	-5.6	6.2	-43.3*
CC(=O)Nc1cccc(C(=O)/C=C/c2ccc(N(C)C)cc2)c1	14.8	4.2	21.6	401.4*	6.1
C#CCOCCOCCOCCNc1nc(N2CCN(C(=O)CCCCCCCCCCNC(=O)[C@@H](CCSC)n3cc(CCO)nn3)CC2)nc(N2CCN(C(=O)CCCCCCCCCCNC(=O)[C@H](CO)n3cc(CCCCCN)nn3)CC2)n1	-5.8	9.2	68.5	3.4	-39.5*
CCN1CCCC(CO)(Cc2ccccc2)C1 (stereo not given)	-5.9	-3.4	16.0	2.4	-5.7
O=C(O)CCn1c(SCCOc2ccccc2F)nc2ccccc21	-6.3	-1.6	-15.0	3.2	-3.3
O=C(CN1CCSC1=NCc1ccccc1)c1ccc(Cl)cc1	-5.4	-14.5	-66.9*	9.8	1.9
Cc1ccc(F)c(Cn2cnc3c(cnn3C(C)(C)C)c2=O)c1Cl	-2.9	.	.	2.1	10.7
CCC(=O)C1CCCN(C(=O)c2ccc(OC)c(OC3CCN(C(C)=O)CC3)c2)C1 (stereo not given)	-0.1	0.9	-0.7	7.2	13.2
Cc1cc(=O)n(Cc2ccc(Br)cc2F)c2c1c(C)nn2-c1ccccc1	-1.7	2.4	.	2.8	-1.2
CCOC(=O)CSc1nc2ccc(NC(=O)c3ccc(Cl)cc3)cc2s1	-1.0	1.7	.	10.7	-21.8
Cc1nc2ccccn2c1C(=O)N/N=C/c1ccccc1	2.4	0.1	-23.1	1.3	-5.1
O=C(NCCCN1CCN(c2ccc(F)cc2)CC1)Nc1ccccc1Cl	-0.3	-18.5	.	43.5*	-67.2*
O=C(CSc1ccc(Cl)cc1)c1ccco1	-7.2	-14.5	-74.4*	5.5	-11.0
CCC1CCc2sc(C(=O)NCc3ccccn3)cc2C1 (stereo not given)	-7.8	-0.6	-8.1	-0.5	0.7
O=C1NC(c2ccc(Br)cc2)Nc2ccccc21 (stereo not given)	-3.9	-5.5	16.4	-2.1	-32.2*
Cc1cc2oc(C(=O)Nc3cccc(-c4nc5ccccc5o4)c3)c(C)c2cc1Cl	-0.3	-17.8	.	2.8	-5.4
COc1ccc(Cl)cc1NC(=O)c1cn(C2CCCC2)c(=O)c2c1c1ccccc1n2C	1.2	-6.1	.	2.2	4.4
CCOc1ccccc1NC(=O)c1ccccc1N(C)S(C)(=O)=O	2.6	15.7	?	1.7	-8.3
COc1cc(CN2CCN(c3cccc(C)c3C)CC2)cc(OC)c1O	-3.6	-38.1	?	2.4	-28.0
CSc1ccc(CN2CCN(C(=O)c3ccc([N+](=O)[O-])cc3)CC2)cc1	-10.1	-10.4	-8.6	9.4	-59.9*
CCC(=O)N1CCN(c2ccc(Cl)cc2NC(=O)Cc2ccc(Cl)cc2)CC1	-1.3	-5.9	-3.0	3.7	-7.5
CCCCC(=O)Nc1cccc(NC(=O)CC)c1	-0.8	0.7	10.6	1.8	12.2
Clc1ccc(OCCCn2cncn2)cc1Cl	-18.7	-6.4	-14.5	56.0*	-28.1
FC(F)(F)c1ccc(C2Nc3cccc4cccc(c34)N2)cc1	-5.6	-2.6	-9.2	6.8	-1.9
SMILES	D1 potentiator	D3 ag	DRD3 antagonist	D1 ag	D1 antagonist
COc1cc2c(cc1OC)[C@@H]1CC(=O)[C@@H](CC(C)C)CN1CC2	.	-18.0	.	.	.
COC(=O)C1CCCCN1C(=O)c1cc(COc2cccc3cnccc23)on1 (stereo not given)	-6.3	.	.	22.9	-42.6*
COC(=O)NC1c2ccccc2Oc2ccccc21	-7.8	-23.6	-20.4	74.6*	0.0
CCC(C(=O)OCC(=O)Nc1ccc(SC(F)F)cc1)c1ccccc1 (stereo not given)	-7.8	2.7	-15.0	10.2	-35.8*
OC(COc1ccccc1)CN1CCN(c2ncccn2)CC1 (stereo not given)	-1.8	-32.7	?	4.5	-3.9
CCOC(=O)[C@]12CCC=C1N(CCC1=CCCCC1)C(=O)[C@H](CC(=O)N1CCSCC1)C2	.	1.4	-15.6	.	.
CCN(CC)S(=O)(=O)c1ccc(N=Nc2c(N)[nH]c(=O)[nH]c2=O)cc1	1.6	-17.1	0.0	1.9	-41.1*
Cc1ccc(S(=O)(=O)NCc2nc3nc(C)cc(C)n3n2)c(C)c1	-8.1	-0.4	1.0	3.5	-65.1*!
CCOC(=O)c1cccc(NC(=O)C2Cc3ccccc3N2C(=O)c2ccccc2)c1 (stereo not given)	2.0	-5.6	.	-0.3	5.7

Assay outcomes (PubChem)
